# Screening data: PubChem BioAssay, National Center for Advancing Translational Sciences (NCATS)
# GALK inhibitor – blocks human galactokinase activity; P51570; Potency, µM (titrated, usually from 57.5 µM), most hits filed as inhibitors; Purified GALK, Kinase-Glo residual ATP luminescence; AID 1868; 270,000 compounds, 0.007% hits
#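 5 nM enzyme, 35 uM ATP, 100 uM galactose, 20 mM HEPES pH8.0, 5 mM MgCl2; 1 h RT; residual ATP by Kinase-Glo Plus luminescence, qHTS format.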
# Eya2 phos inh – blocks the phosphatase activity of human Eya2. recombinant Eya2, OMFP fluorescence dephosphorylation (OMFP is methylfluorescein phosphate). Potency, µM (top dose mostly 76.9 µM), most hits filed as inhibitors. 330,000 compounds, 0.006% hits
#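 Eya2 (0.2 uM) preincubated 10 min at ambient with compound, then OMFP substrate added at 50 uM; 10 min reaction in 50 mM HEPES pH 7.5, 50 mM NaCl, 5 uM MgCl2, 0.05% BSA, 1 mM DTT. Fluorescence read at Ex 485/Em 525 nm.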
# D1 antag – blocks dopamine activation of the human D1 receptor; activity change, negative = inhibition, % at 10 µM; HEK293 TREx D1 cells, calcium flux, dopamine EC80; stronger effect = lower value; P21728; 360,000 compounds, 3.2% hits; in the data active = activity change below about -30%
#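 Tetracycline-induced HEK293 T-REx cells with force-coupled D1 receptor were loaded with a no-wash calcium dye. Compound was added after a 10 s baseline and read kinetically for 180 s; EC80 dopamine was then added and calcium flux followed another 180 s.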
# D1 agonist – human D1 receptor agonism. 360,000 compounds, 1% hits. P21728. HEK293 T-REx D1 cells, calcium flux, agonist mode. AID 504660. activation, % at 2 µM; in the data active = activation above about 30%
#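 Agonism was scored from calcium flux recorded over 180 s (1 read/s) after pintool compound addition, following a 10-cycle baseline. Cells were inducible force-coupled HEK293 TREx D1, plated overnight at 30 C and loaded with no-wash calcium dye.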
# D1 PAM – human D1 dopamine receptor positive modulation. 360,000 compounds, 0.036% hits. P21728. AID 504651. potentiation, % at 10 µM. HEK293 TREx D1 cells, calcium flux, dopamine EC20 potentiation; in the data active = potentiation above about 30%
# USP2a block – inhibitors of human ubiquitin-specific protease USP2a | O75604 | USP2 core, Ub-CHOP2 coupled fluorogenic reporter, 485/531 | Potency, µM (top dose mostly 38.3 µM), hits mostly inhibitors | 330,000 compounds, 0.01% hits | AID 463254
#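 USP2 core (10nM final) preincubated 30min RT with compound in 20mM Tris-HCl pH 8.0, 2mM CaCl2, 2mM beta-mercaptoethanol, 0.05% CHAPS; 25nM Ub-CHOP2 plus 25nM reporter substrate added, fluorescence (Ex485/Em531) read after 60min.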
# Hits are given with their value; . = inactive; / = no result shown. In the library only some 3.9% were active in any assay of this set; here they are far more common. Unless noted, calls follow the shape of the dose curve; as a rule, active = well fitted inhibition curve with a large enough effect; inconclusive = small, poorly fitted or top-dose-only effect, or effect the other way; inactive = flat fitted curve, though single readings scatter.
SMILES,GALK inhibitor,Eya2 phos inh,D1 antag,D1 agonist,D1 PAM,USP2a block
O=c1[nH]c(=O)n(Cc2ccccc2)c2nc(-c3cccs3)n(CCO)c12,/,.,.,.,.,.
Cc1ccc(CS(=O)(=O)c2cn(CC(=O)N(C)c3ccccc3)c3ccccc23)cc1,/,/,.,.,.,/
O=C(c1ccncc1)N(Cc1ccco1)Cc1cc2ccccc2[nH]c1=O,.,.,.,.,.,.
COc1ccc(/C=C2/SC(=S)N(Cc3ccccc3)C2=O)cc1O,/,.,.,.,.,.
Cc1onc(-c2ccc(Br)cc2)c1C(=O)Nc1ccc(Br)cc1F,/,/,.,.,.,/
CCc1cccc(-n2c(=O)c3cccnc3n2CC(=O)Nc2ccc(OC)c(Cl)c2)c1,/,/,-63.2,.,.,/
CC(C)(C)C(=O)N1CCN(c2c(Cl)cccc2[N+](=O)[O-])CC1,.,.,-52,.,.,.
N=C1C(c2nc3ccccc3c(=O)[nH]2)=C(O)CN1CCc1ccccc1,.,.,.,.,/,0.79µM
COc1ccc(-n2nc(C(=O)Nc3cc(C)ccn3)c3c4ccccc4n(C)c3c2=O)cc1Cl,/,/,.,.,.,/
COc1ccc(-c2cc(C(F)(F)F)nc(SCC(=O)Nc3ccc(C(C)=O)cc3)n2)cc1,/,/,-44,.,.,/
Cc1cccc(NC(=O)CCn2cnnn2)c1C,/,/,.,.,.,/
CC(C)(C)OC(=O)N1CCC(c2c(C(=O)NC3CCN(Cc4ccccc4)CC3)cnn2-c2ccc(F)cc2F)CC1,/,/,.,.,.,/
CCOc1ccc(C(=O)NC(Cc2ccccc2)C(=O)OC)cc1 (configuration not stated),.,.,-32,.,.,.
CC(=O)c1ccc(N2CCN(S(=O)(=O)c3c(C(=O)N4CCCC4)c(C)n(C)c3C)CC2)cc1,.,.,.,.,.,.
Cc1cccc(CCN2C(Nc3ccccc3)=NC[C@@H]2CC(C)C)c1,/,.,.,215,.,.
O=C(OCc1ccccc1Cl)c1ccc(-c2nnn(Cc3ccccc3)n2)cc1,/,/,.,.,.,/
Cc1cc(O)c(C(c2ccccc2)N2CCN(c3ccc(F)cc3)CC2)c(=O)n1Cc1ccco1 (configuration not stated),/,/,.,.,.,/
Cc1ccc(Oc2ccc(NC(=O)Cn3ccsc3=N)cc2)cc1,.,.,.,85,.,.
c1ccc2c(c1)ncn2CCN1CCCCC1,.,.,-71,.,.,.
CC(C)(C)OC(=O)N1CCC(c2c(C(=O)Nc3ccc4c(c3)OCCO4)cnn2-c2ccc(F)cc2)CC1,/,/,.,.,.,/
COCCNC(=O)c1ccc(CSCc2cccc(Cl)c2)o1,.,.,.,.,.,.
Cc1[nH]cnc1CSCc1ccc(Cl)cc1,.,.,.,35.8,.,.
CC(=O)c1ccc(NC(=O)C(C)NCc2ccccc2Cl)cc1 (configuration not stated),.,.,-36,.,.,.
